Experimental findings from PubChem BioAssay AID624173 (National Center for Advancing Translational Sciences (NCATS), 2012) are described below.

The whole screen tested about 410,000 compounds, of which about 490 (0.12%) were called active. About 1% were inconclusive and are not listed. Calls follow the shape of the dose curve; as a rule, active = well fitted inhibition curve with a large enough effect; inconclusive = small, poorly fitted or top-dose-only effect; inactive = flat fitted curve, though single readings scatter. The entries come from a sample that favours actives as a whole. Entries that show only a call come without a potency.
Potency is read from the fitted curve at half-maximal effect.

This assay deals with pyruvate kinase (Trypanosoma brucei) (UniProt Q57TT1). The assay is described as follows: qHTS of Trypanosoma Brucei Inhibitors. Also: nearly all actives have a fitted effect of over 50% in size. Particulars: TbPYK enzyme, Kinase-Glo Plus ATP luminescence, 45 min; series mostly up to 76.8 µM. An excerpt: Members of the Trypanosomatidae family of parasitic protozoans cause a spectrum of diseases throughout the tropical and subtropical world. Sleeping sickness, caused by two subspecies of Trypanosoma brucei, is endemic to areas of sub-Saharan Africa, while Chagas' disease, a manifestation of Trypanosoma cruzi infection, is prevalent throughout Central and South America. In addition, many species of Leishmania are responsible for a range of cutaneous and visceral diseases, causing ulcers, destructive lesions and kalaazar, a lethal infection of the viscera. These diseases cause severe public health and economic burdens on populations that are often already caught in a tragic cycle of poverty, poor nutrition and disease. Collectively, parasites of the trypanosomatid family infect 30 million people worldwide (~500 million live in endemic areas), and account for ~130K deaths annually. Existing treatments have developed little in the past 50 years, and suffer from toxicity, poor efficacy and resistance; the goal of this project is to develop lead drugs that will be suitable for entry into pre-clinical trials.
Glycolysis in axenically cultured T. cruzi, representing the intracellular pathogenic stage, is also essential for these parasites. {Engel, 1987} This project aims to discover and optimize selective inhibitors of the glycolytic enzyme pyruvate kinase (PYK) from Trypanosoma brucei, the parasite that causes sleeping sickness. […] Trypanosomatid PYKs show significant differences from their human counterparts including only 47-50% sequence identity and different allosteric and activation properties.{Callens, 1992} To this end, a qHTS was done against the MLSMR to discover inhibitors.
NIH Molecular Libraries Probe Production Network [MLPCN]
NIH Chemical Genomics Center [NCGC]
PI Name: Malcolm Walkinshaw, University of Edinburgh
2 uL of TbPYK/substrate buffer (columns 1-3, 5-48) are dispensed into Greiner white solid bottom 1536-well assay plates; column 4 receives only TEA buffer as 0x TbPYK controls. Compounds are then transferred via Kalypsys pin tool equipped with 1536-pin array (10 nL slotted pins, V&P Scientific, San Diego, CA). Following addition of compound, 2 uL of ADP (130 uM final concentration, all columns) is added to initiate the reaction. The plates are then incubated at room temperature for 45 minutes. Kinase-Glo Plus reagent is added (3 uL) and plates incubated for 10 minutes, before being transferred to a ViewLux high-throughput CCD imager (PerkinElmer) wherein single end-point measurements of luminescence are acquired using a clear filter. All reagents are diluted in an assay buffer consisting of 50 mM TEA (pH 7.2), 100 mM KCl, 10 mM MgCl2, 0.05% BSA and 0.01% Tween-20.
All screening operations will be performed on a fully integrated robotic system (Kalypsys, San Diego, CA) containing one RX-130 and two RX-90 anthropomorphic robotic arms (Staeubli, Duncan, SC). Library plates will be screened starting from the lowest and proceeding to the highest concentration. Vehicle-only plates, with DMSO being pin-transferred to columns 5-48, will be inserted uniformly at the beginning and the end of each library in order to monitor and record any shifts in the background, which can be affected by reagent dispensers or loss in enzyme activity over time. Screening data will be corrected, normalized, and concentration-effect relationships will be derived by using publicly-available curve fitting algorithms developed in-house (http://ncgc.nih.gov/pub/openhts).
With `CC(C)=CCN1CC[C@@]2(C)c3cc(O)ccc3C[C@H]1[C@@H]2C`, the Potency result is “inactive”. Under `C[C@]12CCC3[C@@H](CCC4=CC(=O)CC[C@@]43C)C1CCC2OC(=O)CCc1ccccc1` (stereo partly drawn) stands “inactive”; under `CCCC(=O)O[C@]1(C(=O)COC(=O)CC)CC[C@@H]2[C@@H]3CCC4=CC(=O)CC[C@]4(C)[C@H]3[C@@H](O)C[C@@]21C`, “inactive”; under `CCOc1ccc(N(Cc2ccccc2)C(=O)c2nc(S(C)(=O)=O)ncc2Cl)cc1`, “inactive”. Under `O=C(c1cc(C(F)(F)F)cc(C(F)(F)F)c1)N1CCC2(CCCN(Cc3ccncc3)C2)CC1` stands “inactive”. Under `FCOC(C(F)(F)F)C(F)(F)F` stands “inactive”.

As for `S=c1[nH]nc(-c2ccc(Cl)cc2)n1CC1CCCO1` (stereo not drawn), the Potency is 10 µM (active). Under `O=P1(N(CCCl)CCCl)NC(OO)CCO1` (stereo not drawn) stands “inactive”. To `c1csc(CN2CC3(CCNCC3)C2)n1` belongs “inactive”; to `O=C(O)CCCCC(=O)O`, “inactive”; to `O=C1C=CC(=O)N1c1ccc(N2CCCCC2)cc1`, 10 µM (active). Consider `COC(=O)N1CCC2(CCCN(Cc3ccccc3OC)C2)CC1`, for which the Potency entry is “inactive”. To `COC(=O)[C@@H]1CC2=CC(=O)CC[C@]2(C)[C@@]23O[C@@H]2C[C@@]2(C)[C@@H](CC[C@@]24CCC(=O)O4)[C@H]13` belongs “inactive”; to `Cn1c(=O)c(-c2ccccc2)nc2cnc(N3CCNCC3)nc21`, “inactive”; to `Cc1cccc(C)c1NC(=O)NC1=CCCN1C`, “inactive”. To `COC(=O)N1CCC2(CCCN(c3ccncc3)C2)CC1` belongs “inactive”. Turning to `CCNc1ncc2ncc(=O)n(CCc3ccccc3)c2n1`, the Potency result is “inactive”. Under `COc1ccc(C(=O)N2CCC3(CC2)CCN(c2ccccn2)CC3)cc1` stands “inactive”; under `COc1cccc(Nc2ncc3ncc(=O)n(C4CC4)c3n2)c1`, “inactive”.

Turning to `CC(=O)OCC(=O)[C@@]1(O)CC[C@@H]2[C@H]3CCC4=CC(=O)C=C[C@]4(C)[C@]3(F)[C@@H](O)C[C@@]21C`, the Potency entry is “inactive”. To `O=C(c1cccc(F)c1)N1CCC2(CCCN(Cc3ccncc3)C2)CC1` belongs “inactive”; to `O=C(Nc1cccc(F)c1)N1CC2(CCN(C(=O)c3cnccn3)CC2)C1`, “inactive”.

For the compound `COc1ccc(-n2c(-c3ccc(OC)c(OC)c3)n[nH]c2=S)cc1`, the Potency was 3.98 µM (active). Under `NNc1nnc(Cc2ccncc2)c2ccccc12` stands “inactive”; under `NNc1nnc(NN)c2ccccc12`, “inactive”; under `CC(=O)N1CCC2(CCCN(Cc3ccccc3)C2)CC1`, “inactive”. To `CCOC(=O)c1ccc(NC2=CC(c3ccc(OCC)cc3)N(c3ccc(C(=O)OCC)cc3)C2=O)cc1` (stereo not drawn) belongs “inactive”; to `O=C(Nc1cccc(F)c1)N1CC2(CCN(C(=O)c3csnn3)CC2)C1`, “inactive”. For `Cc1cc(-c2csc(N)n2)c(C)n1-c1ccccc1`, the Potency entry was “inactive”. To `O=C(O)[C@@H](S)[C@H](S)C(=O)O` belongs “inactive”; to `O=C(c1cccc(F)c1)N1CCC2(CC1)CCN(c1ccccc1)CC2`, “inactive”; to `Cc1cc2nc(-c3ccco3)c(Cc3cccc(F)c3)n2c(C)c1Br`, “inactive”. Under `COc1ccc(S(=O)(=O)NCC(c2ccc(N(C)C)cc2)N2CCCC2)cc1` (stereo not drawn) stands “inactive”; under `CO[C@H]1C[C@@H](O[C@@H]2[C@@H](C)O[C@@H](O[C@@H]3/C(C)=C/CC4C[C@@H](C[C@]5(C=C[C@@H](C)[C@H](C6CCCCC6)O5)O4)OC(=O)[C@@H]4C=C(C)[C@@H](O)[C@H]5OC/C(=C\C=C\[C@@H]3C)[C@]54O)C[C@H]2OC)O[C@@H](C)[C@@H]1O`, “inactive”; under `Clc1ccc(-c2nc3sccn3c2C=NOCc2ccc(Cl)c(Cl)c2)cc1`, “inactive”. On to `CC(C)CC1C(=O)N2CCCC2C2(O)OC(NC(=O)C3CC4c5cccc6[nH]cc(c56)CC4N(C)C3)(C(C)C)C(=O)N12` (stereo not drawn), for which the Potency result was “inactive”. Under `COc1ccc(Cn2ccn(CC(=O)Nc3cc(C)ccc3C)c(=O)c2=O)cc1` stands “inactive”; under `O=C(c1csnn1)N1CCC[C@@]2(CCN(Cc3nccs3)C2)C1`, “inactive”. Under `Cc1nnc(SCC(=O)NNC(=O)c2ccc(Cl)cc2)n1CC1CCCO1` (stereo not drawn) stands “inactive”; under `O=S(=O)(O)C(F)(F)C(F)(F)C(F)(F)C(F)(F)F`, “inactive”; under `CN1CCCC(=C(c2cccs2)c2cccs2)C1`, “inactive”. Under `CNC(=O)NC(=O)CSc1nnc(-c2ccc(F)cc2)n1CC1CCCO1` (stereo not drawn) stands “inactive”; under `CC(=O)N1CCC2(CCCN(c3ncccn3)C2)CC1`, “inactive”; under `CO[C@]12CC[C@@]3(C[C@@H]1[C@](C)(O)C(C)(C)C)[C@@H]1Cc4ccc(O)c5c4[C@@]3(CCN1CC1CC1)[C@H]2O5`, “inactive”. Take `O=C(c1cc(C(F)(F)F)cc(C(F)(F)F)c1)N1CCC2(CC1)CN(c1ccncc1)C2`: the Potency entry was “inactive”. To `CCOC(=O)Cc1cccc(-c2cc(CCCCCCc3ccc(O[C@H]4O[C@H](COC(C)=O)[C@@H](OC(C)=O)[C@H](OC(C)=O)[C@@H]4OC(C)=O)c(-c4cccc(CC(=O)OCC)c4)c3)ccc2O[C@H]2O[C@H](COC(C)=O)[C@@H](OC(C)=O)[C@H](OC(C)=O)[C@@H]2OC(C)=O)c1` belongs “inactive”; to `COc1ccccc1CN1CC2(CCN(S(=O)(=O)c3ccccc3)CC2)C1`, “inactive”. Under `O=P(O)(O)OC[C@H](O)CO` stands “inactive”; under `C=C1C(=CC=C2CCC[C@]3(C)[C@@H]([C@H](C)C=C[C@H](C)C(C)C)CC[C@@H]23)C[C@@H](O)C[C@@H]1O`, “inactive”. Take `c1csc(CN2CCCC3(CCNCC3)C2)n1`: the Potency result is “inactive”. With `CCOc1cc(C)ccc1OCc1nnc(SCC(=O)Nc2cccc(C(=O)O)c2)n1-c1ccccc1`, the Potency entry was “inactive”. Consider `CCC(C)[C@@H](N)C(=O)O` (stereo partly drawn), for which the Potency result was “inactive”. In the case of `CCCc1c2oc(C(=O)O)cc(=O)c2cc2c(=O)cc(C(=O)O)n(CC)c12`, the Potency result is “inactive”.

Turning to `CCC(C)C(N)C1=NC(C(=O)NC(CC(C)C)C(=O)NC(CCC(=O)O)C(=O)NC(C(=O)NCCCCC2NC(=O)C(CC(N)=O)NC(=O)C(CC(=O)O)NC(=O)C(Cc3cnc[nH]3)NC(=O)C(Cc3ccccc3)NC(=O)C(C(C)CC)NC(=O)C(CCCN)NC2=O)C(C)CC)CS1` (stereo not drawn), the Potency entry was “inactive”. With `CCc1cc(-c2n[nH]c(=S)n2CC(C)C)cs1`, the Potency was 3.16 µM (active). Under `CS(=O)(=O)N1CCC2(CC1)CN(c1ccncc1)C2` stands “inactive”. To `O=C(c1cnccn1)N1CCC[C@@]2(CCN(Cc3ccncc3)C2)C1` belongs “inactive”.

Take `FC(F)(F)C1CCCN(c2nsc3ccccc23)C1` (stereo not drawn): the Potency was 6.31 µM (active). Under `c1ccc(N2CC[C@@]3(CCCNC3)C2)nc1` stands “inactive”. Under `C/C=C/C=N/NC(=O)c1ccncc1` stands “inactive”; under `Cc1ccc(C(=O)NCCc2nnc(SCC(=O)Nc3cccc(C(=O)O)c3)n2C)cc1`, “inactive”. Under `c1ccc(Cc2c(-c3ccco3)nc3c4ccccc4ccn23)cc1` stands “inactive”; under `COc1ccc(NC(=O)N2CC3(CCN(C(C)=O)CC3)C2)cc1`, “inactive”; under `CN1CC(O)c2cc(N=NC(N)=O)c(O)cc21` (stereo not drawn), “inactive”.

Turning to `Cc1ccc(-c2ncc(Cl)cc2-c2ccc(S(C)(=O)=O)cc2)cn1`, the Potency entry was “inactive”. With `O=S(=O)(c1ccccc1)N1CCC2(CC1)CN(Cc1nccs1)C2`, the Potency entry is “inactive”. Under `COc1ccc(-n2c(-c3ccc(Cl)cc3)n[nH]c2=S)c(OC)c1` stands 5.62 µM (active); under `O=C(c1csnn1)N1CCC[C@@]2(CCN(c3cccc(-c4ccccc4)c3)C2)C1`, “inactive”.
